This is an account of results in PubChem BioAssay AID602447 (National Center for Advancing Translational Sciences (NCATS), 2012).

The assay concerns the target Beta-2 adrenergic receptor (Homo sapiens) (UniProt P07550). Briefly: qHTS for antagonists of the Thyroid Stimulation Hormone Receptor: Hit Validation with Beta-2 Adrenergic Receptor. The note with it: B2AR-expressing cells, cAMP HTRF, antagonist counterscreen; active compounds read high. The text has this: The thyroid-stimulating hormone receptor (TSHR) is a member of the 7 trans-membrane-spanning receptor (7TMR) family of cell surface receptors. TSHR-mediated hyperthyroidism is important in thyroid pathology. The development of small molecule antagonists of TSHR may lead to therapeutic approaches for TSHR-mediated hyperthyroidism caused by constitutively activating mutations or stimulating auto-antibodies associated with Graves' disease. Graves' disease is the leading cause of hyperthyroidism and is caused by autoantibodies that stimulate TSHR (TsAbs) causing thyroid growth and unregulated overproduction of thyroid hormones and existing treatments have liabilities (agranulocytosis). In addition, TSHRs are known to be expressed in multiple extrathyroidal tissues including bone, brain, kidney, testis, fat and cells of the immune system but the role of the TSHR in these tissues is not clear. Therefore, TSHR antagonists/inverse agonists could be used as probes of extrathyroidal TSHR function. Finally, TSHR inverse agonists, which are a subclass of antagonists that inhibit agonist-independent (or basal or constitutive) TSHR signaling, could be used to inhibit TSH-independent signaling in patients with recurrent or metastatic thyroid cancer who are receiving thyroid hormone to suppress TSH. […]

Results filed as inconclusive are left out. The source made the active and inactive calls. No rule for the calls is given here.

Beta-2 adrenergic receptor (Homo sapiens), sequence (P07550 whole entry, looked up): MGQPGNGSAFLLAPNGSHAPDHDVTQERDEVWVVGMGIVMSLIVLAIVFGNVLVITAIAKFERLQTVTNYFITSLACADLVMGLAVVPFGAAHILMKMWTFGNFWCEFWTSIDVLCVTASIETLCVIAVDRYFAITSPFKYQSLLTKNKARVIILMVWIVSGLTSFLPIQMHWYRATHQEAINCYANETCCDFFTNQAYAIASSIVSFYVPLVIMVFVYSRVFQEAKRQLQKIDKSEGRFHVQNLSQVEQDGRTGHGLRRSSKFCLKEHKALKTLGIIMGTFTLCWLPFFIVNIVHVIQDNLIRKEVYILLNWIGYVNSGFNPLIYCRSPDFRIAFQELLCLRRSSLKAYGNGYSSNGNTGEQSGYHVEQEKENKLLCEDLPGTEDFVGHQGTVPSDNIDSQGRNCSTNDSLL

For `N#CC(C#N)=NNc1ccc(-n2ccc(C(F)(F)F)n2)cc1`, the max inhibition was 91.9% (active).
